Here are results for 38 compounds from PubChem BioAssay (NCATS).

Molecules are shown by their SMILES. Results filed as inconclusive are left out. A call without a number means that no potency is given here. Active and inactive are the calls of the source. Calls follow the shape of the dose curve; as a rule, active = well fitted inhibition curve with a large enough effect; inconclusive = small, poorly fitted or top-dose-only effect; inactive = flat fitted curve, though single readings scatter.
Potency is read from the fitted curve at half-maximal effect.

In the first assay the test system is CP262. Description: qHTS profiling for inhibitors of Plasmodium falciparum proliferation (AID 504749). Also: nearly all actives have a fitted effect of over 60% in size. The conditions noted are these: P. falciparum in erythrocytes, SYBR Green DNA, 72 h; series mostly up to 28.7 µM. The procedure, abridged: (§1)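 Parasite proliferation within erythrocytes, 72 h exposure. Endpoint: SYBR Green I fluorescence after overnight lysis at room temperature. Controls: 0.29 uM artemisinin, DMSO.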
With `CN1CCN(c2c(F)cc3c(=O)c(C(=O)O)cn4c3c2SCC4)CC1`, the Potency entry was “inactive”.

As for `COc1ccc(C(=O)c2ccccc2O)c(O)c1`, the Potency entry is “inactive”.

Regarding `CCc1ccc(C(=O)C(C)CN2CCCCC2)cc1` (configuration not stated), the Potency entry was “inactive”.

For the compound `C#C[C@]1(O)CC[C@H]2[C@@H]3CCC4=CC(=O)CC[C@@H]4[C@H]3CC[C@@]21CC`, the Potency entry is “inactive”.

For the compound `NC(N)=NN=C(/C=C/c1ccc([N+](=O)[O-])o1)/C=C/c1ccc([N+](=O)[O-])o1`, the Potency result was “inactive”.

As to `FC1(F)C(F)(F)C(F)(F)C2(F)C(F)(F)C(F)(F)C(F)(F)C(F)(F)C2(F)C1(F)F` (configuration not stated), the Potency result is “inactive”.

For the compound `CC(C)[N+](C)(C)CC(O)COc1cccc2ccccc12` (configuration not stated), the Potency entry was “inactive”.

Consider `O=C(O)C1(C(=O)O)CCC1.[NH2-].[NH2-].[Pt+2]`, for which the Potency entry is “inactive”.

As to `Cc1cc(CC(=O)O)c(C)n1-c1ccc(Cl)cc1`, the Potency result is “inactive”.

For `O=C(Oc1cccc2cccnc12)c1ccccc1`, the Potency result was “inactive”.

Regarding `CN(C)C(=O)Nc1ccc(Cl)c(Cl)c1`, the Potency result is “inactive”.

As to `CN(C)CCC[C@@]1(c2ccc(F)cc2)OCc2cc(C#N)ccc21`, the Potency result was “inactive”.

`Cc1ccc2c(Br)cc(Br)c(O)c2n1`: the Potency entry was “inactive”.

Consider `N=C(N)N1CCc2ccccc2C1`, for which the Potency entry was “inactive”.

As for `COc1ccc(C(=O)c2ccccc2)c(O)c1`, the Potency result is “inactive”.

For the compound `COc1cc(C(=O)N2CCCCCCC2)cc(OC)c1OC`, the Potency entry was “inactive”.

`Cc1cccc(C)c1NC(=O)c1ccccc1C(=O)O`: the Potency result is “inactive”.

In the case of `CC(=O)NCCCCCC(=O)O`, the Potency entry was “inactive”.

With `Cc1cccc(C)c1NC(=O)CN1CCCC1`, the Potency entry is “inactive”.

In the case of `COc1cc(O)c(C(=O)c2ccccc2)cc1S(=O)(=O)O`, the Potency entry was “inactive”.

On to `CC(C)(C)CC(C)(C)c1ccc(O)c(-n2nc3ccccc3n2)c1`, for which the Potency entry was “inactive”.

Consider `Oc1ccc(Cl)cc1Cc1cc(Cl)ccc1O`, for which the Potency entry was “inactive”.

A further assay relates to CP265. The assay is described as above. The conditions noted are these: P. falciparum in erythrocytes, SYBR Green DNA, 72 h; series mostly up to 28.7 µM. In outline: as §1
Regarding `CN1CCN(c2cc3c(cc2F)c(=O)c(C(=O)O)cn3-c2ccc(F)cc2)CC1`, the Potency entry was “inactive”.

Consider `NCc1ccccc1Sc1ccccc1CO`, for which the Potency entry was “inactive”.

With `O=C(c1ccc(F)cc1)C1CCN(CCn2c(=S)[nH]c3ccccc3c2=O)CC1`, the Potency is 7.94 µM (active).

As for `CCc1ccc(C(=O)C(C)CN2CCCCC2)cc1` (configuration not stated), the Potency result was “inactive”.

For the compound `CCCN(CCc1cccs1)[C@H]1CCc2c(O)cccc2C1`, the Potency is 11.2 µM (active).

On to `C#C[C@]1(O)CC[C@H]2[C@@H]3CCC4=CC(=O)CC[C@@H]4[C@H]3CC[C@@]21CC`, for which the Potency entry was “inactive”.

For `FC1(F)C(F)(F)C(F)(F)C2(F)C(F)(F)C(F)(F)C(F)(F)C(F)(F)C2(F)C1(F)F` (configuration not stated), the Potency entry is “inactive”.

For `CC(C)[N+](C)(C)CC(O)COc1cccc2ccccc12` (configuration not stated), the Potency result was “inactive”.

As to `CCCc1ncc(C[n+]2ccccc2C)c(N)n1`, the Potency entry is “inactive”.

On to `O=C(O)C1(C(=O)O)CCC1.[NH2-].[NH2-].[Pt+2]`, for which the Potency result is “inactive”.

`Cc1cc(CC(=O)O)c(C)n1-c1ccc(Cl)cc1`: the Potency entry was “inactive”.

On to `O=C(Oc1cccc2cccnc12)c1ccccc1`, for which the Potency entry was “inactive”.

In the case of `O=C(O)CCc1nc2ccccc2[nH]1`, the Potency entry is “inactive”.

For `CN(C)C(=O)Nc1ccc(Cl)c(Cl)c1`, the Potency entry is “inactive”.

Turning to `C[N+]1(C)CCC(=C(c2ccccc2)c2ccccc2)CC1`, the Potency result is “inactive”.

As to `Cc1ccc(O)c([C@H](CCN(C(C)C)C(C)C)c2ccccc2)c1`, the Potency is 7.08 µM (active).

In the case of `O=C(O)c1ccc(S(=O)(=O)N(Cl)Cl)cc1`, the Potency entry was “inactive”.

Turning to `CN(C)CCC[C@@]1(c2ccc(F)cc2)OCc2cc(C#N)ccc21`, the Potency entry is “inactive”.

Consider `N=C(N)N1CCc2ccccc2C1`, for which the Potency entry was “inactive”.

As for `O=[N+]([O-])c1cccc(S(=O)(=O)NCCNS(=O)(=O)c2cccc([N+](=O)[O-])c2)c1`, the Potency result was “inactive”.

Regarding `COc1cc(C(=O)N2CCCCCCC2)cc(OC)c1OC`, the Potency result is “inactive”.

Consider `Cc1cccc(C)c1NC(=O)c1ccccc1C(=O)O`, for which the Potency result was “inactive”.

Consider `CC(=O)NCCCCCC(=O)O`, for which the Potency result is “inactive”.

Turning to `Cc1ncc(CO)c(C=O)c1O`, the Potency result is “inactive”.

Turning to `O=C1C(=O)c2ccccc2C(O)=C1C1CCC(c2ccc(Cl)cc2)CC1` (configuration not stated), the Potency was 0.0006 µM (active).

On to `Cc1cccc(C)c1NC(=O)CN1CCCC1`, for which the Potency entry is “inactive”.

For the compound `CC(C)NCC(O)c1ccc2ccccc2c1` (configuration not stated), the Potency is 10 µM (active).

On to `NC(N)=NCc1cccc(I)c1`, for which the Potency entry was “inactive”.

The test system of a further assay is CP266. Described as above. The conditions noted are these: P. falciparum in erythrocytes, SYBR Green DNA, 72 h; series mostly up to 28.7 µM. The procedure, abridged:
as §1
`CN1CCN(C2=Nc3ccccc3Sc3ccc(Cl)cc32)CC1`: the Potency result was “inactive”.

`NCc1ccccc1Sc1ccccc1CO`: the Potency entry was “inactive”.

Take `O=C(c1ccc(F)cc1)C1CCN(CCn2c(=S)[nH]c3ccccc3c2=O)CC1`: the Potency was 7.57 µM (active).

As for `CN1CCN(c2c(F)cc3c(=O)c(C(=O)O)cn4c3c2SCC4)CC1`, the Potency entry is “inactive”.

Regarding `COc1ccc(C(=O)c2ccccc2O)c(O)c1`, the Potency result was “inactive”.

Consider `CCc1ccc(C(=O)C(C)CN2CCCCC2)cc1` (configuration not stated), for which the Potency result is “inactive”.

As to `C#C[C@]1(O)CC[C@H]2[C@@H]3CCC4=CC(=O)CC[C@@H]4[C@H]3CC[C@@]21CC`, the Potency result is “inactive”.

On to `FC1(F)C(F)(F)C(F)(F)C2(F)C(F)(F)C(F)(F)C(F)(F)C(F)(F)C2(F)C1(F)F` (configuration not stated), for which the Potency result is “inactive”.

As to `CCCc1ncc(C[n+]2ccccc2C)c(N)n1`, the Potency entry is “inactive”.

Regarding `O=C(O)C1(C(=O)O)CCC1.[NH2-].[NH2-].[Pt+2]`, the Potency entry is “inactive”.

Take `Cc1cc(CC(=O)O)c(C)n1-c1ccc(Cl)cc1`: the Potency result was “inactive”.

In the case of `O=C(Oc1cccc2cccnc12)c1ccccc1`, the Potency entry is “inactive”.

With `O=C(O)c1ccc(S(=O)(=O)N(Cl)Cl)cc1`, the Potency entry is “inactive”.

Consider `CN(C)CCC[C@@]1(c2ccc(F)cc2)OCc2cc(C#N)ccc21`, for which the Potency entry is “inactive”.

For `N=C(N)N1CCc2ccccc2C1`, the Potency result was “inactive”.

With `O=[N+]([O-])c1cccc(S(=O)(=O)NCCNS(=O)(=O)c2cccc([N+](=O)[O-])c2)c1`, the Potency result was “inactive”.

Regarding `COc1ccc(C(=O)c2ccccc2)c(O)c1`, the Potency entry is “inactive”.

`COc1cc(C(=O)N2CCCCCCC2)cc(OC)c1OC`: the Potency entry is “inactive”.

For the compound `Cc1cccc(C)c1NC(=O)c1ccccc1C(=O)O`, the Potency entry is “inactive”.

For the compound `CC(=O)NCCCCCC(=O)O`, the Potency result was “inactive”.

Consider `O=C1C(=O)c2ccccc2C(O)=C1C1CCC(c2ccc(Cl)cc2)CC1` (configuration not stated), for which the Potency is 0.0064 µM (active).

On to `CCOC(=O)c1c(N)sc2c1CCN(Cc1ccccc1)C2`, for which the Potency was 12 µM (active).

`CC(C)NCC(O)c1ccc2ccccc2c1` (configuration not stated): the Potency entry was “inactive”.

Take `NC(N)=NCc1cccc(I)c1`: the Potency entry was “inactive”.

Regarding `COc1cc(O)c(C(=O)c2ccccc2)cc1S(=O)(=O)O`, the Potency entry was “inactive”.

Take `CC(C)(C)CC(C)(C)c1ccc(O)c(-n2nc3ccccc3n2)c1`: the Potency entry is “inactive”.

Consider `Oc1ccc(Cl)cc1Cc1cc(Cl)ccc1O`, for which the Potency entry is “inactive”.
